ssDAF-12 act: S. stercoralis DAF-12 nuclear receptor activators, primary screen, cell-based, luminescence, HEK293, GRIP1 co-expression, lit1-tk-luc. Nuclear hormone receptor DAF-12 (Strongyloides stercoralis). activation, % at 6.8 µM. HEK293 ssDAF-12/GRIP1 lit1-tk-luc reporter; % of 3 µM dafachronic acid response. 370,000 tested, 1% active;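 active means activation above the mean over all tested compounds plus 3 SD, cut at about 0.9% in these data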;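 further: 0% = DMSO-only wells and 100% = 3 µM delta7-dafachronic acid wells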
hgDAF-12 ag: H. glycines DAF-12 receptor agonists, primary screen, cell-based, luminescence, HEK293, GAL4 fusion, UAS-luciferase | Nuclear hormone receptor DAF-12 (Heterodera glycines), GAL4 fusion | HEK293 GAL4-hgDAF12 UAS-luciferase reporter, agonist luminescence; normalized to butyrate control | activation, % at 6.8 µM | 370,000 tested, 1.8% active;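 active means activation above a cutoff set at the mean of all screened compounds plus 3 SD, cut at about 10% in these data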;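 further: 0% = DMSO wells and 100% = sodium butyrate wells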
AHR activator: AHR activators, primary screen, cell-based, luminescence, luciferase reporter, human. 320,000 tested, 2.5% active. Aryl hydrocarbon receptor (Homo sapiens), P35869. activation, % at 5 µM. AHR-responsive luciferase reporter cells; in the data active means activation above about 47%;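 further: 0% = vehicle wells and 100% = reference agonist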
hcDAF12 agonist: H. contortus DAF-12 nuclear receptor activators, primary screen, cell-based, luminescence, HEK293, lit1-tk-luc reporter; 370,000 tested, 1.4% active; activation, % at 6.8 µM; HEK293 hcDAF-12 lit1-tk-luc reporter; 0% DMSO, 100% Δ7-dafachronic acid;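 active means activation above the mean of all tested compounds plus 3 SD, cut at about 5.5% in these data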;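 further: 100% = response to 3 µM Δ7-dafachronic acid high control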
DAX1 inh-1: DAX1 (NR0B1) inhibitors on StAR promoter, primary screen, cell-based, luminescence, SF-1 (NR5A1), full-length DAX-1; HEK293T StAR-luciferase reporter, SF-1/DAX-1 repression relief; inhibition, % at 6.8 µM; 370,000 tested, 1.1% active;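 active means inhibition above the mean over all tested compounds plus 3 SD, cut at about 3.6% in these data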;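 further: 0% = DAX-1 cells with DMSO and 100% = cells lacking DAX-1 with DMSO; higher inhibition means more luminescence from relief of DAX-1 repression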
DAX1 inh-2: DAX1 (NR0B1) inhibitors, primary screen, cell-based, HEK293, Gal4-DAX1, luciferase luminescence; HEK293 Gal4-DAX1 luciferase reporter; inhibition, % at 6.75 µM; 340,000 tested, 0.99% active; AID 504766, 2011;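 active means inhibition above the mean over all tested compounds plus 3 SD, cut at about 4.2% in these data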;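 further: 0% = DAX1-transfected cells with DMSO and 100% = empty-vector control cells with DMSO; inhibition shows as a rise in luminescence from relieved DAX1 repression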
Target sequence (P51843 207-470 limits assumed): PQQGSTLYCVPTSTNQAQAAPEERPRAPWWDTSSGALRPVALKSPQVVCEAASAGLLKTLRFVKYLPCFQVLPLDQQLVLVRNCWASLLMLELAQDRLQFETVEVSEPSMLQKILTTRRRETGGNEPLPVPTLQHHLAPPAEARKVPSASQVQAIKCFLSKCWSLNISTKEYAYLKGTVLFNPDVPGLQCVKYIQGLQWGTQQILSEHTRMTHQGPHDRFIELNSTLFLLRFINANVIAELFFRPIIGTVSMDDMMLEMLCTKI
LXRb hcDAF ctr: LXR agonists, Gal4 luciferase reporter, confirmation, counter-screen for hcDAF-12 agonist project, cell-based, luminescence, HEK293, H. contortus campaign | activation, % at 6.8 µM | 3,400 tested, under 10 active | AID 743027, 2013 | HEK293 Gal4-LXR tk-luc reporter, 24 h; normalized: DMSO 0%, positive control 100% | shares compounds with hcDAF12 agonist;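 active means mean percent activation of the reporter above a cutoff set as the average over tested compounds plus their standard deviation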
Target sequence (P55055 whole entry, looked up, the tested form may be a part): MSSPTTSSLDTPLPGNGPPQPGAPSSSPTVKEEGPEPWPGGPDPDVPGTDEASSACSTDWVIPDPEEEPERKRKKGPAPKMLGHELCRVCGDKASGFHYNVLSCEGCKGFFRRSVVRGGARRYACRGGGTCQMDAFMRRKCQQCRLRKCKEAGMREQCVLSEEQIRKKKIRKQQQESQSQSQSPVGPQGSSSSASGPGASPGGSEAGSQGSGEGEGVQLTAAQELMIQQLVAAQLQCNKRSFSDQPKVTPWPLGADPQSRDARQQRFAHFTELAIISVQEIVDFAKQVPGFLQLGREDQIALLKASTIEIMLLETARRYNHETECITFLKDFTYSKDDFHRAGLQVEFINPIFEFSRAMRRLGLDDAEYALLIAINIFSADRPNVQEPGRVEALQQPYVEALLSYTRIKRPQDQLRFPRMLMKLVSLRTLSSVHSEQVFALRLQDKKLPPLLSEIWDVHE
hcDAF12 ag: H. contortus DAF-12 receptor agonists, confirmation, cell-based, luminescence, HEK293, lit1-tk-luc, triplicate | HEK293 hcDAF-12 lit1-tk-luc reporter; % of Δ7-dafachronic acid response | activation, % at 6.8 µM | shares compounds with hcDAF12 agonist | 3,400 tested, 61% active;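 active means mean activation across triplicate tests above the threshold derived from the earlier primary screen, cut at about 5.5% in these data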;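 further: 0% = DMSO only wells and 100% = 3 µM Δ7-dafachronic acid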
hgDAF12 ag: H. glycines DAF-12 receptor agonists, confirmation, cell-based, luminescence, HEK293, GAL4-LBD fusion; activation, % at 6.8 µM; shares compounds with hgDAF-12 ag; HEK293 GAL4-hgDAF12 luciferase reporter, agonist mode; percent of butyrate response; 3,300 tested, 80% active;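 active means mean activation over triplicate wells above the hit cutoff derived from the earlier primary screen, cut at about 11% in these data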;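 further: 0% = DMSO low control and 100% = 2 mM sodium butyrate high control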
LXRb DAF12 ctr: LXR agonists, Gal4 luciferase reporter, confirmation, counter-screen for hgDAF-12 agonist project, cell-based, luminescence, HEK293, H. glycines campaign; activation, % at 6.8 µM; AID 743051, 2013; shares compounds with hgDAF-12 ag; 3,300 tested, under 10 active; 24 h;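 active means mean activation of the triplicate above a set limit carried over from the primary screen, none filed active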
The depositor's hits bear a star; . = no result shown. Sampled rows, rich in hits. Any-hit rate of the full collection: about 5.7%.

SMILES | ssDAF-12 act | hgDAF-12 ag | AHR activator | hcDAF12 agonist | DAX1 inh-1 | DAX1 inh-2 | LXRb hcDAF ctr | hcDAF12 ag | hgDAF12 ag | LXRb DAF12 ctr
O=C1NC(c2ccncc2)Nc2ccccc21 (configuration not stated) | -2 | 1 | 12 | -1 | 1 | -1 | . | . | . | .
CC(=O)c1sc(N/N=C\c2ccc(Br)cc2)nc1C | -1 | 8 | 19 | 0 | 2 | 1 | . | . | . | .
O=c1c2cc([N+](=O)[O-])ccc2sn1-c1ccccc1 | -1 | 2 | . | 2 | 1 | 1 | . | . | . | .
CC(=O)Nc1cccc(/C(C)=N/NC(=O)c2cccs2)c1 | 0 | 18* | 5 | 6.7* | 2 | 4 | 0 | 1 | 1 | 0
CC(=O)N(C)c1ccc(N=Nc2c(C)[nH]n(-c3ccccc3)c2=O)cc1 | -2 | 1 | -1 | -2 | 0 | -1 | . | . | . | .
Cc1ccc2oc(-c3ccc(C)c(NC(=S)NC(=O)c4cccs4)c3)nc2c1 | 2.6* | 14* | 2 | 11* | 3.9* | 4.7* | 1 | 8.9* | 14* | 1
COc1cccc(-c2noc(-c3cccs3)n2)c1 | 1.4* | 15* | 48* | 6.9* | 4.0* | 2 | 2 | 11* | 21* | 1
Cn1c(N/N=C/c2cc3ccccc3nc2Cl)nc2ccccc21 | 1.4* | 15* | 42 | 12* | 3 | -2 | 2 | 11* | 17* | 1
CC1CCN(c2ccc(-c3cccc(NC(=O)C(F)(F)F)c3)nn2)CC1 | -1 | -6 | -9 | 0 | 0 | -6 | . | . | . | .
Cc1ccc(Cl)cc1Nc1nc(-c2sc(NC(=O)c3cccc(Cl)c3)nc2C)cs1 | . | . | 27 | . | . | . | . | . | . | .
Nc1nn(-c2ccccc2)c(N)c1N=Nc1ccccc1 | 1 | 22* | 21 | 9.0* | 1 | -1 | 1 | 4 | 29* | 1
COCCN1C(=O)c2oc3ccccc3c(=O)c2C1c1ccc(OC)c(OC)c1 (configuration not stated) | -1 | -1 | 2 | -1 | 0 | 3 | . | . | . | .
c1nc(Nc2ccc(N3CCOCC3)cc2)c2ccsc2n1 | 0 | 5 | 18 | 0 | 1 | 2 | . | . | . | .
O=C(NN=C1CCCC1)c1cccs1 | 1 | 22* | 17 | 7.0* | 4.4* | 3 | 0 | 1 | 4 | 0
O=C1/C(=C\c2cccs2)Sc2ccc3ccccc3c21 | 6.4* | 16* | 62* | 22* | 4.0* | 5.2* | 2 | 19* | 31* | 1
Cc1ccc(SC(C)C(=O)Nc2cccnc2)cc1 (configuration not stated) | -1 | 0 | -1 | -3 | 0 | 1 | . | . | . | .
CC1=NN(c2ccc(C)cc2)C(=O)/C1=C\c1ccc(Br)s1 | 0 | 0 | 39 | 9.5* | 0 | 0 | 0 | 5 | . | .
Nc1c(-c2ccccc2)cnn1-c1cccc(Cl)c1 | 0 | 15* | 9 | 7.1* | 2 | 4 | 1 | 4 | 17* | 1
CN(C)c1ccc(C2NC(=O)c3ccccc3N2)cc1 (configuration not stated) | 1 | 14* | 9 | 8.1* | 2 | 2 | 2 | 8.3* | 20* | 1
C/C(=N\Nc1ncc(Cl)cc1Cl)c1ccc(OC(F)F)cc1 | -1 | 20* | 63* | 6.6* | 1 | 0 | 0 | -1 | 0 | 0
O=C(Nc1ccc2ccccc2n1)c1ccc(Cl)cc1 | 1 | 15* | 20 | 10* | 1 | 3 | 2 | 7.0* | 19* | 1
CC(C)CN(CC(C)C)C(=O)CN1C(=O)NC2(CCCc3ccccc32)C1=O (configuration not stated) | -1 | -1 | 0 | 0 | 0 | 4 | . | . | . | .
Cc1ccc(C)c(N2CCN(S(=O)(=O)c3cc4c(cc3C)NC(=O)CO4)CC2)c1 | -1 | 0 | -3 | 0 | -1 | 1 | . | . | . | .
CC(C)c1ccc(OCc2nc(-c3ccccn3)no2)c(Br)c1 | 0.9* | 15* | 0 | 7.6* | 4.1* | 0 | 1 | 7.0* | 16* | 1
CCC(C)NCCOCCOc1cc(C)c(Cl)c(C)c1 (configuration not stated) | -2 | 4 | 4 | -1 | -1 | 0 | . | . | . | .
SMILES | ssDAF-12 act | hgDAF-12 ag | AHR activator | hcDAF12 agonist | DAX1 inh-1 | DAX1 inh-2 | LXRb hcDAF ctr | hcDAF12 ag | hgDAF12 ag | LXRb DAF12 ctr
COc1ccc(C2=NN(C(=O)CCC(=O)O)C(c3cccs3)C2)cc1 (configuration not stated) | -1 | 7 | 1 | 3 | 2 | 0 | . | . | . | .
CCN(CC(=O)NCc1cccs1)C(=O)c1cc(S(=O)(=O)N2CCOCC2)ccc1C | -1 | 1 | -2 | 0 | 0 | 0 | . | . | . | .
O=S(=O)(NCCc1csc(-c2cccnc2)n1)c1ccc(Cl)s1 | -2 | -6 | 21 | -2 | -1 | -1 | . | . | . | .
CCc1ccc2nc(/N=C(\N)NC(=O)c3ccccc3)nc(C)c2c1 | 0 | 2 | 25 | 0 | 0 | 0 | . | . | . | .
Cc1ccc(OCCNC(=O)c2ccc(C)o2)cc1 | -1 | 3 | 0 | 1 | 0 | 0 | . | . | . | .
Cc1ccc(-c2nc3ccsc3c(=O)[nH]2)cc1 | 1.4* | 22* | 31 | 12* | 3.7* | 2 | 1 | 14* | 15* | 1
COc1ccc(Cl)cc1NS(=O)(=O)c1cccc(C(=O)NC2CCN(Cc3ccccc3)CC2)c1 | -2 | -5 | . | -3 | -5 | -1 | . | . | . | .
